Source: PubChem BioAssay (NCATS)
Results filed as inconclusive are left out. The source made the active and inactive calls. Unless noted, calls follow the shape of the dose curve; as a rule, active = well fitted curve in the direction sought with a large enough effect; inconclusive = small, poorly fitted or top-dose-only effect, or another doubt; inactive = no such curve, though single readings can be large; an effect the other way counts as inactive or inconclusive.

Tests used:
[1] = target: Lysosomal acid glucosylceramidase (Homo sapiens) (UniProt P04062); assay: Glucocerebrosidase-p2 (AID 348; in the data active = potency below about 10 µM; also: potency is read from the fitted curve at half-maximal effect); settings: purified GBA, blue fluorogenic substrate, 40 min
How it was run: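 Compounds titrated from 0.6 nM upwards against 0.2 nM enzyme in pH 5.9 citric acid/KH2PO4, taurocholate, tween-20; blue fluorogenic substrate 80 uM, 40 min room temperature, stopped and read Ex 365/Em 440 for AC50.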

[2] = AP1 Signaling Pathway (AID 357; active = well fitted curve in either direction with a large enough effect, not every such curve was filed as active; also: % is scaled to controls: 0 for no effect and ±100 for the full control effect); settings: ME-180 AP-1-bla reporter, EGF-induced, beta-lactamase ratio, 5 h; at 7.69 µM (top of the series) unless noted
How it was run: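 AP-1-bla ME-180 cells with beta-lactamase reporter under AP-1 response element, stimulated with EC50 EGF; compounds titrated, 5 hours at 37 degrees Celsius. CCF4 read at 460/530 nm ratio; positive and negative modulators judged by AC50.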

[3] = NFAT Signaling Pathway (AID 444; active = well fitted curve in either direction with a large enough effect, not every such curve was filed as active;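 also: carbachol stimulus at about its EC50 of 1 µM final; % is scaled to controls: 0 for no effect and ±100 for the full control effect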); settings: Jurkat NFAT-bla M1, carbachol, beta-lactamase ratio, 5 h; at 7.69 µM (top of the series) unless noted
How it was run: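 Read-out: CCF4 FRET ratio (460 nm/530 nm) after 1 h RT dye loading, used for %activity and AC50 from titration series. Cells: Jurkat NFAT-β-lactamase/M1 line, treated with compound plus 1 uM carbachol for 5 h, 37 °C.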

[4] = Stat Signaling Pathway (AID 446; active = well fitted curve in either direction with a large enough effect, not every such curve was filed as active;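 also: ME-180 cervical cancer cells given 40 pM IL-6 alongside compound; SIE-controlled beta-lactamase reporter measured as 460/530 nm FRET emission ratio; % is scaled to controls: 0 for no effect and ±100 for the full control effect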); settings: ME-180 SIE beta-lactamase reporter, IL-6 stimulated, 5 h; at 7.69 µM (top of the series) unless noted
How it was run: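 Screening format detects activators and inhibitors alike: ME-180 SIE-bla cells stimulated at 40 pM IL-6 for 5 hrs with compound, then dual-emission beta-lactamase read at 405 nm excitation.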

[5] = target: Glucocorticoid receptor (Homo sapiens) (UniProt P04150); assay: GR-GFP Redistribution (AID 450;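 active = compounds whose dose series gives a full or clear partial fitted curve of increased nuclear translocation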; also: potency is read from the fitted curve at half-maximal effect); settings: U2OS GR-GFP nuclear translocation, laser cytometry, 2 h
[6] = target: Mitogen-activated protein kinase 10 (Mus musculus) (UniProt Q61831); assay: JNK3 AlphaScreen Assay (AID 530; active = well fitted curve in either direction with a large enough effect, not every such curve was filed as active;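 also: kinase came from lysate of stimulated human HepG2 cells; signal reports phosphorylation of biotinylated GST-cJun 1-79 at Ser73 with 10 µM ATP; % is scaled to controls: 0 for no effect and ±100 for the full control effect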); settings: JNK3 lysate, c-Jun phosphorylation; series mostly up to 57.1 µM
How it was run: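 Room-temperature AlphaScreen kinase assay; pre-activated HepG2 lysate as JNK3 source, biotin-GST-cJun(1-79) substrate, 10 uM ATP, compound 15 min preincubation.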

[7] = target: 3',5'-cyclic-AMP phosphodiesterase 4B (Homo sapiens) (UniProt Q07343); assay: qHTS Assay for Inhibitors of PDE-IV (AID 607; active = well fitted activation curve with a large enough effect in the main read-out, with a control signal flat, not every such curve was filed as active; also: % of control where 0% means no effect); settings: HEK293 ACTOne CNG channel cells, membrane potential fluorescence; series mostly up to 22.9 µM
How it was run: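 The readout is membrane depolarisation from a cAMP-sensing CNG channel, detected with a potential dye at ex 535/em 590. Cells were HEK293-derived (endogenous PDE-IV) at 1000 cells/well, titrated up to 22.9 uM final.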

[8] = qHTS Assay for Lipid Storage Modulators (AID 1519; calls by dose curve); settings: Drosophila S3 cells, BODIPY lipid droplet/cell ratio, laser cytometry, cells loaded with oleic acid; for activity change, negative = inhibition: at 57.5 µM (top of the series)
How it was run: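 Cells seeded at 5,000 per well were treated with compounds over a concentration series and loaded with oleic acid (400 uM, as added). Lipid droplet fluorescence (488 nm excitation, 500-530 nm channel) was read by laser-scanning cytometry and normalized to 20 uM Triacsin C.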

[9] = target: Dual specificity protein kinase CLK4 (Homo sapiens) (UniProt Q9HAZ1); assay: qHTS Assay for Inhibitors of CDC-like Kinase 4 (Kinase-Glo Assay) (AID 1770); settings: recombinant Clk4, Kinase-Glo ATP depletion luminescence; series mostly up to 66.7 µM; also: % is scaled to controls: 0 for no effect and ±100 for the full control effect; nearly all actives have a fitted effect of over 65% in size
How it was run: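 Inhibition was judged from remaining ATP, measured by Ultra-Glo luciferase bioluminescence after Clk4 (25 nM) had acted on RS peptide at 1 uM ATP for 4.5 hours, room temperature.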

[10] = target: Dual specificity protein kinase CLK4 (Homo sapiens) (UniProt Q9HAZ1); assay: qHTS Assay for Inhibitors of CDC-like Kinase 4 (ADP-Glo Assay) (AID 1771); settings: recombinant CLK4, ADP-Glo luminescence; series mostly up to 80 µM; also: % is scaled to controls: 0 for no effect and ±100 for the full control effect; nearly all actives have a fitted effect of over 70% in size
How it was run: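 Clk4 (25 nM) was incubated 1 hr at room temperature with 100 uM RS repeat peptide and 1 uM ATP in buffer with 2 mM MgCl2, 0.5 mM EGTA, 2.5 mM DTT. ADP formed was quantified by ADP-Glo luminescence.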

[11] = target: Dual specificity protein kinase CLK4 (Homo sapiens) (UniProt Q9HAZ1); assay: qHTS Assay for Inhibitors of CDC-like Kinase 4 (ADP-FP Assay) (AID 1795); settings: Transcreener ADP fluorescence polarization; series mostly up to 50 µM;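 also: recombinant human CLK4 phosphorylating RS repeat peptide at 1 µM ATP; % is scaled to controls: 0 for no effect and ±100 for the full control effect; nearly all actives have a fitted effect of over 60% in size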
How it was run: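 Inhibition of ADP formation by 6.25 nM Clk4 is measured using 1 uM ATP and 100 uM RS repeat peptide over one hour. Produced ADP displaces a fluorescent tracer from antibody, lowering polarization.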

[12] = target: Ubiquitin carboxyl-terminal hydrolase 1 (Homo sapiens) (UniProt O94782); assay: Inhibitors of USP1/UAF1: Pilot qHTS (AID 504865); settings: purified USP1/UAF1, Ub-rhodamine cleavage fluorescence; series mostly up to 54.9 µM; also: nearly all actives have a fitted effect of over 35% in size; also: potency is read from the fitted curve at half-maximal effect
How it was run: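 Kinetic fluorescence assay: 1nM USP1/UAF1, 15 min compound preincubation, then 150nM Ub-Rho; 480/540 nm.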

[13] = Primary qHTS for small molecule stabilizers of the endoplasmic reticulum resident proteome: Secreted ER Calcium Modulated Protein (SERCaMP) assay (AID 1508630); settings: SH-SY5Y GLuc-SERCaMP (Gaussia luciferase released on ER calcium loss) secretion, thapsigargin, luminescence; series mostly up to 38.4 µM; also: % is scaled to controls: 0 for no effect and ±100 for the full control effect
How it was run: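 GLuc-SERCaMP-expressing SH-SY5Y cells, pretreated 16 h with compound, are challenged with thapsigargin to empty ER calcium stores; after 4 h, coelenterazine is added directly to the medium and luminescence is imaged.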

[14] = target: Glucocorticoid receptor (Homo sapiens) (UniProt P04150); assay: GR-EFC Redistribution (AID 451; calls by dose curve; also: potency is read from the fitted curve at half-maximal effect); settings: CHO-K1 GR-EFC translocation, beta-gal luminescence, 2 h
How it was run: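 Translocation of GR-ED fusion to nuclear EA restores b-gal, read by luminescence after 1 h room-temperature detection. Engineered CHO-K1 biosensor cells, 1,000/well, exposed 2 h at 37 C to titrations up to 46 uM final.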

[15] = qHTS Assay for Identification of Small Molecule Agonists for Hypoxia Response Element Signaling Pathway (AID 914; active = well fitted activation curve with a large enough effect in the signal ratio, with a control signal flat, not every such curve was filed as active; the % refers to the signal ratio; also: potency is read from the fitted curve at half-maximal effect; as to activation: % of control where 0% means no effect); settings: ME-180 (cervical carcinoma) HRE-bla reporter, beta-lactamase ratio, CoCl2, 17 h; activation: stronger effect = higher value
How it was run: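 Read-out: CCF4 FRET ratio of 460nm to 530nm emission (excitation 405nm) after 2.5 hours at room temperature, taken from HRE-bla ME-180 cells that had been exposed to compound and EC50 CoCl2 for 17 hours.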

[16] = target: Cytochrome P450 1A2 (Homo sapiens) (UniProt P05177); assay: p450-cyp1a2 (AID 410; calls by dose curve; also: potency is read from the fitted curve at half-maximal effect;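 as to activity change, negative = inhibition: -100% = full effect of reference inhibitor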); settings: recombinant CYP1A2, luciferin-ME demethylation, luminescence; series mostly up to 57 µM
How it was run: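 Human CYP1A2 (20nM) demethylated Luciferin-ME at its Km (100uM) in 100mM KPO4. After 10 min compound preincubation, NADPH regeneration ran the reaction 60 min at room temperature. Luciferin was read by luminescence, normalized to 57 uM furafylline.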

[17] = target: Cytochrome P450 3A4 (Homo sapiens) (UniProt P08684); assay: qHTS Assay for Activators of Cytochrome P450 3A4 (AID 885); settings: recombinant CYP3A4, Luciferin-PPXE luminescence, 60 min; series mostly up to 57.1 µM; also: nearly all actives have a fitted effect of over 65% in size
How it was run: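 Steps: enzyme/substrate mix dispensed; compound added, 10 min RT; NADPH regeneration solution added, 60 min RT; luciferin detection buffer stops reaction; 20 min later luminescence measured.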

[18] = target: Cytochrome P450 3A4 (Homo sapiens) (UniProt P08684); assay: qHTS Assay for Inhibitors and Substrates of Cytochrome P450 3A4 (AID 884); settings: recombinant CYP3A4, Luciferin-PPXE luminescence; series mostly up to 57.1 µM; also: potency is read from the fitted curve at half-maximal effect; nearly all actives have a fitted effect of over 50% in size
How it was run: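 20 nM human CYP3A4 with 25 uM Luciferin-PPXE (at KM) in 200 mM KPO4, preincubated 10 min with compound; NADPH regeneration started a 60 min RT reaction. Luciferin detected by luminescence, normalized to 57 uM ketoconazole as full inhibition.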

[19] = target: Cytochrome P450 2C19 (Homo sapiens) (UniProt P33261); assay: qHTS Assay for Inhibitors and Substrates of Cytochrome P450 2C19 (AID 899); settings: recombinant CYP2C19, luciferin-H EGE luminescence; series mostly up to 57.1 µM; also: potency is read from the fitted curve at half-maximal effect; nearly all actives have a fitted effect of over 60% in size
How it was run: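 5nM enzyme + 10uM Luciferin-H EGE (=KM), 50mM KPO4; cpd pin-transferred, 10 min 37C; NADPH regen, 60 min 37C; stopped w/ luciferin detection reagent, 20 min; luminescence. Normalized to 57uM ketoconazole (AC100).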

[20] = target: Cytochrome P450 2D6 (Homo sapiens) (UniProt P10635); assay: qHTS Assay for Inhibitors and Substrates of Cytochrome P450 2D6 (AID 891); settings: recombinant CYP2D6, luciferin-ME EGE luminescence; series mostly up to 57.1 µM; also: potency is read from the fitted curve at half-maximal effect; nearly all actives have a fitted effect of over 60% in size
How it was run: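 Human CYP2D6 (5 nM) with 30 uM Luciferin-ME EGE (at Km) in 100 mM KPO4, compound preincubated 10 min, then NADPH regeneration system for 60 min at room temperature. Luciferin read by luminescence; normalized to 1.43 uM quinidine.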

[21] = measured here: cell count channel max response
[22] = measured here: lipid channel max response

Ubiquitin carboxyl-terminal hydrolase 1 (Homo sapiens), sequence (O94782 whole entry, looked up): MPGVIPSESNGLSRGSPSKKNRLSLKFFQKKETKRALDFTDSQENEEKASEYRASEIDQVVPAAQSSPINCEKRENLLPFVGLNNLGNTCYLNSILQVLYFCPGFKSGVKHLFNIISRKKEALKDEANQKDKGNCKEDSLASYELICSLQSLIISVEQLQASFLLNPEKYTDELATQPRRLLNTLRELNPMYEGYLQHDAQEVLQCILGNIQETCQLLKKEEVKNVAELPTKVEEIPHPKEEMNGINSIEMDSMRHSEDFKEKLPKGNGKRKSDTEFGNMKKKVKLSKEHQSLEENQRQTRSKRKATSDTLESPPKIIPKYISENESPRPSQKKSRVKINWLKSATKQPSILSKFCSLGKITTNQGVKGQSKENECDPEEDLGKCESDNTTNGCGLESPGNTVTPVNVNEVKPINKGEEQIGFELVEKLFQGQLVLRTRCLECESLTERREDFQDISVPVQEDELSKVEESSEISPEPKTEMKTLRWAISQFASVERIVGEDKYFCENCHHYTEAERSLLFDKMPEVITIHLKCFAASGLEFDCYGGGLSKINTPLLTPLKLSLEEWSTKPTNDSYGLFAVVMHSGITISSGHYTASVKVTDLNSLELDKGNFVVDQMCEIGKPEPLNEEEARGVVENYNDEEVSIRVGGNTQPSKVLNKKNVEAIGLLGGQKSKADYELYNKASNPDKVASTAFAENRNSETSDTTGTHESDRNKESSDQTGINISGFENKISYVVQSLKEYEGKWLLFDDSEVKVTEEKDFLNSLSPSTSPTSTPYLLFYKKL
3',5'-cyclic-AMP phosphodiesterase 4B (Homo sapiens), sequence (Q07343 whole entry, looked up): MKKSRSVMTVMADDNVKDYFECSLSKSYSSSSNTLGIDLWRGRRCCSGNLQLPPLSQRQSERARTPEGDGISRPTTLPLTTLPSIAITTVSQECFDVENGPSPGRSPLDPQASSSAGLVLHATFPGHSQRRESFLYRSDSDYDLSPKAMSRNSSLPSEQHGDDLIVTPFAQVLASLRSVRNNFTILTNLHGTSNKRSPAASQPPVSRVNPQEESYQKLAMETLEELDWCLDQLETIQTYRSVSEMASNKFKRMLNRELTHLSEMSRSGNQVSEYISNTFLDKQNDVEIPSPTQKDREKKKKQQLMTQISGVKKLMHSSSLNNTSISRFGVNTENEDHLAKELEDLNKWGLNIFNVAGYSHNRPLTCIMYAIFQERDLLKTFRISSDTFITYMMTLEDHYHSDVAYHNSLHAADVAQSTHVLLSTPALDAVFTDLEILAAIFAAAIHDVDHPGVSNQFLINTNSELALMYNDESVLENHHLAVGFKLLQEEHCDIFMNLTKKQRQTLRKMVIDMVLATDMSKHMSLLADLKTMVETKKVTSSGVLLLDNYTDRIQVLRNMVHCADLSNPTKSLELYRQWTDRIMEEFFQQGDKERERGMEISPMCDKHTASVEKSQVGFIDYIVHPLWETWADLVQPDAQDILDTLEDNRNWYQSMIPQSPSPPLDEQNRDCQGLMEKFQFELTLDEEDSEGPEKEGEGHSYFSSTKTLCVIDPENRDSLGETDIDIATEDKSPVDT
Glucocorticoid receptor (Homo sapiens), sequence (P04150 whole entry, looked up, the tested form may be a part): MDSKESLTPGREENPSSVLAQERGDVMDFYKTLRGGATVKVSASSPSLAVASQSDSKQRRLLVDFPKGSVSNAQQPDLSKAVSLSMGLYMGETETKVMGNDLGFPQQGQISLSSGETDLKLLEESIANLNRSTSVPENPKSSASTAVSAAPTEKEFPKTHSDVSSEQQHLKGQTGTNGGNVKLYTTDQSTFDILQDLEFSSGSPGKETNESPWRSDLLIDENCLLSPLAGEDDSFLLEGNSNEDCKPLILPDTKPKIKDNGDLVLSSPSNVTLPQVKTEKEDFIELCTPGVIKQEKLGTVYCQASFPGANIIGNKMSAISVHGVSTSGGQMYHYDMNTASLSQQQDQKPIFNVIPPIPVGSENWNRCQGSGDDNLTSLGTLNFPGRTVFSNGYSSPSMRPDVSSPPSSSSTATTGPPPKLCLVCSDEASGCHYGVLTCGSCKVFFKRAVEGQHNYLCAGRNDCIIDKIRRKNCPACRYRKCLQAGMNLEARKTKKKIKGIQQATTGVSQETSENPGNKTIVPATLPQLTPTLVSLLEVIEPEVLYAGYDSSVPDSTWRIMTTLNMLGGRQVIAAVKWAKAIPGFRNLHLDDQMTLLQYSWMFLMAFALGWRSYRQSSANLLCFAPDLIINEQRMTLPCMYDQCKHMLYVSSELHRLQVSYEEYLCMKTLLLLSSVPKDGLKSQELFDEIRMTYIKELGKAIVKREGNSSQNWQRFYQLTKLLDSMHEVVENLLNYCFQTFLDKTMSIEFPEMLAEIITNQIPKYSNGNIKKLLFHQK
Cytochrome P450 3A4 (Homo sapiens), sequence (P08684 whole entry, looked up): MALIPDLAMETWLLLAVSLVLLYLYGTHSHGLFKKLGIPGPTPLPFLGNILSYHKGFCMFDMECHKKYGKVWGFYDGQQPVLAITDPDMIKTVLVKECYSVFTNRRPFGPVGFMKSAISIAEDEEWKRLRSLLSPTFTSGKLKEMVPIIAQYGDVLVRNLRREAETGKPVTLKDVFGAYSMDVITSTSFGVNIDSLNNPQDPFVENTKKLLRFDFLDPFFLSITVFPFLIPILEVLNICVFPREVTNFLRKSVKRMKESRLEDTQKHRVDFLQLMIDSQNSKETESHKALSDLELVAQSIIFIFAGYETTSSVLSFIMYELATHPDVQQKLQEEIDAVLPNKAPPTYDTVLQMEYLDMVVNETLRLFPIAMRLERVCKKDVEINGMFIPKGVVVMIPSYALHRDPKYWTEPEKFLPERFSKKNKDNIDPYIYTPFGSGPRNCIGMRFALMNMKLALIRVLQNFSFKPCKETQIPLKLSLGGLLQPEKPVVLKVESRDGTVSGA
Dual specificity protein kinase CLK4 (Homo sapiens), sequence (Q9HAZ1 whole entry, looked up): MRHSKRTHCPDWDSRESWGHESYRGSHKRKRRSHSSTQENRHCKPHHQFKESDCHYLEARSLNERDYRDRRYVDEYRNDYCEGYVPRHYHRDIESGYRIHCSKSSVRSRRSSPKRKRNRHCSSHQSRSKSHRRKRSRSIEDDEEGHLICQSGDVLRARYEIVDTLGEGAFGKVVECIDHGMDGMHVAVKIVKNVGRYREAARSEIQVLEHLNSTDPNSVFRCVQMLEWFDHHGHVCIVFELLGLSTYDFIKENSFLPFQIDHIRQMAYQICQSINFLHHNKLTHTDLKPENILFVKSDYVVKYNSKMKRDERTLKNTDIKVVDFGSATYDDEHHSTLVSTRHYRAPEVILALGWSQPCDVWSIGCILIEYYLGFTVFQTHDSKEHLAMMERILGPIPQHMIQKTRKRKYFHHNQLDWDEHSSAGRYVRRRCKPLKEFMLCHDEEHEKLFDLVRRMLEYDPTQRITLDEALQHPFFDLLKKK
Lysosomal acid glucosylceramidase (Homo sapiens), sequence (P04062 whole entry, looked up): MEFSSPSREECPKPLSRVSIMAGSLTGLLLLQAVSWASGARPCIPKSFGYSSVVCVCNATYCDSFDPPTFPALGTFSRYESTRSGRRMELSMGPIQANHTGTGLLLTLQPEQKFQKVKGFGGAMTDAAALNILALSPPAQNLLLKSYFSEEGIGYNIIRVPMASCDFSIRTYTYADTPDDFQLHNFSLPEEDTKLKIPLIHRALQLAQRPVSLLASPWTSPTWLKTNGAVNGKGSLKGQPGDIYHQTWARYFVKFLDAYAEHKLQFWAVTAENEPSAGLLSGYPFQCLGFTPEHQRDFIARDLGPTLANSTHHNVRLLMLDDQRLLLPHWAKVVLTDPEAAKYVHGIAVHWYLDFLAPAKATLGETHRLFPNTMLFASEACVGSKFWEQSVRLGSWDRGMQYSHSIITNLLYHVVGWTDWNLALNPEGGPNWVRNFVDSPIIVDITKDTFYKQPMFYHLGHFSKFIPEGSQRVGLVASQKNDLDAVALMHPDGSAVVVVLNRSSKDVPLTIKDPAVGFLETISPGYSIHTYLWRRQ
Cytochrome P450 1A2 (Homo sapiens), sequence (P05177 whole entry, looked up): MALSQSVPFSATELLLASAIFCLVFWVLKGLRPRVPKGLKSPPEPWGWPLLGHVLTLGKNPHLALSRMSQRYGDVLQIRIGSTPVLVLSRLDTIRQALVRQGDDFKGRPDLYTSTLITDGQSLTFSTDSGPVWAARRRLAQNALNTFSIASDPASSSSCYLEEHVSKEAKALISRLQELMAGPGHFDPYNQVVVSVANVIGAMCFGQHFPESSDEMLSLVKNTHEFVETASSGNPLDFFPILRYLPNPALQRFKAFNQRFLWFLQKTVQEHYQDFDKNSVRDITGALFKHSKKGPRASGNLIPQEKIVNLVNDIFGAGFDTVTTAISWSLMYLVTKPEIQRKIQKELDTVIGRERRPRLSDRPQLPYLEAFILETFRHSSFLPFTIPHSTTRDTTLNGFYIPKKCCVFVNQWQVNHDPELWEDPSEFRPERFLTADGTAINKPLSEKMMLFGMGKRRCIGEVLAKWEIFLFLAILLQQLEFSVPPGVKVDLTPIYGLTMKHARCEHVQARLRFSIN
Cytochrome P450 2D6 (Homo sapiens), sequence (P10635 whole entry, looked up): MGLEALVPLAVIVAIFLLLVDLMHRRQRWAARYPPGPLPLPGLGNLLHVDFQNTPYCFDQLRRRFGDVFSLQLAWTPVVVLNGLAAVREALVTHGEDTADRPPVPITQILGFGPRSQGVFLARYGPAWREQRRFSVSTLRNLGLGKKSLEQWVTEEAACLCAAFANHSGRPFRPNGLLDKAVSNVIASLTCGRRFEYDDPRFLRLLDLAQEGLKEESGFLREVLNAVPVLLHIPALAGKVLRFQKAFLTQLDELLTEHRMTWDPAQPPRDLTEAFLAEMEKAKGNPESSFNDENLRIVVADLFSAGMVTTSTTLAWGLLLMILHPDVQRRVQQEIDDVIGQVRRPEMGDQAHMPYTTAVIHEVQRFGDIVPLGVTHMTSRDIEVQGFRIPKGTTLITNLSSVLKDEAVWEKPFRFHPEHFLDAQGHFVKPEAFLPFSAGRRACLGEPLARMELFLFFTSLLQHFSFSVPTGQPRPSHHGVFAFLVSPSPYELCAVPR

COc1cccc(Cn2c(=O)c(-c3ccc(F)cc3)nc3cnc(N(C)C)nc32)c1
20.9%: max response [8, 21]
inactive: Potency [1] > 11.4 µM | activity change, negative = inhibition [2] 12% | activity change, negative = inhibition [3] 9.76% | activity, negative = inhibition [4] -3.48% | Potency [5] > 9.22 µM | outcome [6] | Potency [7] | activity change, negative = inhibition [8] 7.91% | Potency [9] | Potency [10] | Potency [11] | Potency [12] | Potency [13]
28.6%: max response [8, 22]

COc1cccc(Cn2c(=O)c(C)nc3cnc(OC)nc32)c1
19.3%: max response [8, 22]
inactive: Potency [1] > 11.4 µM | activity change, negative = inhibition [2] -5.98% | activity change, negative = inhibition [3] 5.79% | activity, negative = inhibition [4] -2.86% | Potency [5] > 9.22 µM | Potency [14] > 46 µM | outcome [6] | Potency [7] | activation [15] 12.8% | activity change, negative = inhibition [8] 5.06% | Potency [9] | Potency [10] | Potency [11] | Potency [12] | Potency [13]
15.1%: max response [8, 21]

CN1CCN(c2ncc3nc(-c4cccc(C#N)c4)c(=O)n(Cc4ccc(F)cc4)c3n2)CC1
-4.23%: max response [8, 22]
active: Potency [15] 3.16 µM
inactive: Potency [1] > 11.4 µM | Potency [16] | Potency [5] > 9.22 µM | Potency [14] > 46 µM | outcome [6] | Potency [7] | Potency [17] | activity change, negative = inhibition [8] -3.63% | Potency [9] | Potency [10] | Potency [11] | Potency [12] | Potency [13]
1.09%: max response [8, 21]

FC(F)(F)c1ccccc1-c1nc(NCc2cccs2)c2ccccc2n1
10.9%: max response [8, 22]
inactive: Potency [1] > 11.4 µM | activity change, negative = inhibition [3] -18.2% | activity, negative = inhibition [4] -11.7% | Potency [5] > 46 µM | outcome [6] | Potency [17] | activity change, negative = inhibition [8] 2.3% | Potency [9] | Potency [10] | Potency [11] | Potency [13]
10.4%: max response [8, 21]
active: Potency [18] 3.98 µM | Potency [19] 7.94 µM | Potency [12] 7.94 µM

CNc1nc(-c2ccccc2CN(C)C)nc2ccccc12
7.86%: max response [8, 21]
inactive: Potency [1] > 11.4 µM | activity change, negative = inhibition [3] -2.05% | activity, negative = inhibition [4] 17.3% | Potency [5] > 46 µM | Potency [14] > 46 µM | outcome [6] | Potency [17] | activity change, negative = inhibition [8] 1.92% | Potency [9] | Potency [10] | Potency [11] | Potency [12] | Potency [13]
active: Potency [16] 3.16 µM | Potency [20] 3.98 µM
7.77%: max response [8, 22]
